Bioassay records as filed in PubChem BioAssay.
Sfp inh = qHTS Assay for Inhibitors of Bacillus subtilis Sfp phosphopantetheinyl transferase (PPTase). 4'-phosphopantetheinyl transferase ffp (Bacillus subtilis), Q9F4F7. Biochemical Sfp PPTase activity, qHTS. Potency, µM, hits mostly inhibitors. 3.5% of 310,000 active;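 note: the enzyme is Sfp with the accession as filed and its product quenches rhodamine fluorescence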
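Compounds were incubated with enzyme (final 15 nM) for 15 min at room temperature before substrate addition started the reaction. Fluorescence at 525 nm excitation, 598 nm emission was recorded immediately and after 30 minutes.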
Tau fibril FP = qHTS for Inhibitors of Tau Fibril Formation, Fluorescence Polarization; 0.39% of 280,000 active; Microtubule-associated protein tau (Homo sapiens), P10636; K18 P301L tau heparin fibrillization, Alexa594 FP, 6 h; AID 1468, 2008; Potency, µM (series often up to 57.7 µM), actives largely listed as inhibitors; note: nearly all actives have a fitted effect of over 55% in size
Target sequence (P10636 561-689 P618L limits assumed): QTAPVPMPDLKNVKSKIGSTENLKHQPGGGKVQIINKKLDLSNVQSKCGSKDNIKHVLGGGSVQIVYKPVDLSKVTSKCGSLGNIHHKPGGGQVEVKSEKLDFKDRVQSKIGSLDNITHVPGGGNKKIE
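Heparin (20 uM) drove fibril formation of recombinant tau K18 P301L, 15 uM unlabeled with 0.24 uM Alexa 594 label, for 6 hr at 37 C in 100 mM sodium acetate pH 7. Fluorescence polarization (555/632 nm) read 1 hr after 30 uM ThT.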
VDR inhibitor = Inhibitors of the vitamin D receptor (VDR): qHTS | Vitamin D3 receptor (Homo sapiens), P11473 | VDR-SRC2-3 peptide fluorescence polarization, 2 h | Potency, µM, hits mostly inhibitors | 0.93% of 400,000 active
Target sequence (P11473 whole entry, looked up): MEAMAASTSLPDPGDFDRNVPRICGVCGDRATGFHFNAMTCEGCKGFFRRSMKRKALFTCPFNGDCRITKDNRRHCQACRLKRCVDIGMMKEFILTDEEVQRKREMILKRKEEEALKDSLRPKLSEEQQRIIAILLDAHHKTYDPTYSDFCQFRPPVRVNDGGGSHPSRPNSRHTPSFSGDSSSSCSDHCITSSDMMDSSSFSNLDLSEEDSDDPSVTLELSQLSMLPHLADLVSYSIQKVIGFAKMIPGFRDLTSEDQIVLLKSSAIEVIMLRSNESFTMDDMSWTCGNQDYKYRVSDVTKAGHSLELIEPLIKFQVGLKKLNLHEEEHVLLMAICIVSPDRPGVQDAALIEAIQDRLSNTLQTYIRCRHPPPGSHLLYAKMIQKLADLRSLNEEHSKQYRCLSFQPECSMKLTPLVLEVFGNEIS
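After 23 nl compound addition and a short centrifugation, plates sat for 2 hours at ambient temperature; polarization of fluorescence then indicated loss of VDR binding to peptide SRC2-3.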
Tau ThT inhib = qHTS for Inhibitors of Tau Fibril Formation, Thioflavin T Binding. recombinant tau K18 P301L, heparin-induced fibrillization, ThT fluorescence. Potency, µM (highest dose often 57.4 µM), hits mostly inhibitors. 2.1% of 270,000 active. AID 1460, 2008; note: nearly all actives have a fitted effect of over 55% in size
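Fibril formation assay: tau K18 P301L at 15 uM with trace Alexa 594 label, heparin inducer 20 uM, pH 7 sodium acetate buffer, 37 C for 6 hr; endpoint ThT signal.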
Tau fluor cs = Counterscreen qHTS for Inhibitors of Tau Fibril Formation, Fluorescence Polarization; tau K18 P301L Alexa594 fluorescence, heparin fibrillization; Potency, µM (titrated, usually from 57.7 µM); 0.93% of 280,000 active; note: nearly all actives have a fitted effect of over 55% in size
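Human tau K18 P301L (15 uM unlabeled, 0.24 uM Alexa 594-labeled) in 100 mM sodium acetate pH 7 with 20 uM heparin, 6 hr at 37 C. ThT 30 uM added, 1 hr ambient; Alexa 594 FP and total fluorescence read at 555/632 nm.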
PLK1 PBD inh = qHTS for Inhibitors of PLK1-PDB (polo-like kinase 1 - polo-box domain): Primary Screen; Serine/threonine-protein kinase PLK1 (Homo sapiens), P53350; 2.8% of 360,000 active; AID 720504, 2013; Potency, µM, actives largely listed as inhibitors; Plk1 PBD binding of FITC phosphopeptide, fluorescence polarization; note: series mostly up to about 57 µM; nearly all actives have a fitted effect of over 65% in size
A number is an active result; n = inactive; u = inconclusive; x = no result shown; ! = not active in a repeat; [ ] = dose if it differs, or a comment. Most compounds without a hit are left out; they make up all but 6% or so of the library. Calls come from the whole dose curve; as a rule, active = well fitted curve in the direction sought with a large enough effect; inconclusive = small, poorly fitted or top-dose-only effect, or another doubt; inactive = no such curve, though single readings can be large; an effect the other way counts as inactive or inconclusive.

SMILES	Sfp inh	Tau fibril FP	VDR inhibitor	Tau ThT inhib	Tau fluor cs	PLK1 PBD inh
COc1cc(C2c3cc4c(cc3C(O)[C@H]3COC(=O)C23)OCO4)cc(OC)c1OC (stereo partly drawn)	n	u	n	n	n	x
CCOC(=O)[C@]12Cc3ccc(C)cc3[C@H]1N(C1CCCCC1)C(=O)c1ccccc12	x	x	x	x	x	2.99µM
COc1cc(N2CCOCC2)ccc1C=C1C(=O)NC(=O)NC1=O	56µM	n	n	n	n	n
Cc1cc(C)cc(N2C(=O)NC(=O)/C(=C/c3cccn3-c3ccc(Cl)cc3)C2=O)c1	50µM	n	n	u	n	u
C=CCN1C(=O)NC(=O)/C(=C/c2ccc(OC)c(CSc3ccccn3)c2)C1=O	56µM	n	71µM	u	n	4.7µM
COc1cc(N2CCOCC2)ccc1/C=C1\C(=O)NC(=O)N(Cc2cccs2)C1=O	n	n	n	u	n	u
O=C1Nc2ccccc2C1Cc1nc2ccccc2c(=O)n1-c1ccccc1 (stereo not drawn)	n	x	u	x	x	21µM
Cc1nnc(NC(=O)c2cccn(Cc3ccccc3F)c2=O)s1	x	u	n	n	n	x
O=C(O)CSCC(=O)N(Cc1ccccc1)c1nc(-c2ccccc2)c(-c2ccccc2)s1	n	x	u	x	x	29.9µM
Cc1ccc2c(c1)[C@@H]1CN(C)CC[C@H]1N2	n	x	n	x	x	x
CCn1c(C)cc(/C=C2\C(=O)NC(=O)N(c3ccccc3C)C2=O)c1C	n	n	n	u	n	n
COC(=O)COc1ccc(C[C@@H](C)NC[C@H](O)c2cccc(Cl)c2)cc1	n	x	n	x	x	x
CC(=O)OCC(N)C(=O)c1ccccc1 (stereo not drawn)	n	n	x	n	n	x
COc1ccc(N2C(=O)NC(=O)C(CCc3ccncc3)(CCc3ccncc3)C2=O)cc1	n	n	n	n	n	n
CC(=O)O[C@@]12CO[C@@H]1C[C@H](O)[C@@]1(C)C(=O)[C@H](O)C3=C(C)[C@@H](OC(=O)[C@H](O)[C@@H](NC(=O)c4ccccc4)c4ccccc4)C[C@@](O)([C@@H](OC(=O)c4ccccc4)C12)C3(C)C (stereo partly drawn)	11µM	x	n	x	x	n
CC[C@@H](CO)NC(=O)[C@@H]1C=C2c3cccc4c3c(cn4C)C[C@H]2N(C)C1	n	u	28.2µM!	25.1µM!	u	n
Cc1ccccc1CN1CCN(c2ccc(Cl)cc2)CC1	50µM	n	n	n	n	n
Oc1c(Cl)cccc1Cc1cc(Cl)cc(Cl)c1O	x	x	n	x	x	26.7µM
C[C@H]1CC[C@H]2NCCN[C@H]2C1	100µM	n	n	n	n	n
CCOC(=O)N(C)C(=O)CSP(=S)(OCC)OCC	u	x	50µM	x	x	x
O=C=NCCCCN=C=O	n	x	n	x	x	x
Nc1c(C(=O)NCC2CCCO2)c2nc3ccccc3nc2n1Cc1ccco1 (stereo not drawn)	3.98µM	u	n	u	u	n
Oc1ccc2c3c1O[C@H]1c4oc5ccccc5c4C[C@]4(O)[C@H](C2)N(CC2CC2)CC[C@@]314	n	n	n	n	n	x
CN1CC[C@@H]2CN3CCc4cccc(c43)[C@H]2C1	n	n	n	u	n	x
O=C(Cc1ccccc1)N1CCN(Cc2cccnc2)CC1	79µM	n	n	n	n	n
SMILES	Sfp inh	Tau fibril FP	VDR inhibitor	Tau ThT inhib	Tau fluor cs	PLK1 PBD inh
c1ccc(N2CC[C@@]3(CCCNC3)C2)cc1	u	x	50µM	x	x	x
O=C(Nc1ccc2nc(-c3cccs3)c(-c3cccs3)nc2c1)N1CCCCC1	x	x	n	x	x	x
Cc1ccc(NC(=O)Cn2c(=O)oc3cc(S(=O)(=O)N4CCCCCC4)ccc32)cc1Cl	x	u	n	n	n	x
CCOC(=O)[C@]12Cc3cc(OC)ccc3[C@H]1N(CC(=O)OC)C(=O)c1cc(OC)ccc12	x	x	x	x	x	13µM
Cc1cc(/C=C2\C(=O)NC(=O)N(Cc3ccccc3)C2=O)c(C)n1-c1ccc(Cl)c(C(=O)O)c1	n	u	n	u	n	5.97µM
CN1CC[C@@]2(CCCN(C(=O)c3csnn3)C2)C1	n	x	45µM	x	x	x
Cc1cc(/C=C2\C(=O)NC(=O)N(c3cccc(F)c3)C2=O)c(C)n1-c1ccc(C(=O)O)c(Cl)c1	n	x	n	x	x	n
CC(=O)C1CCC2C3CCC4=CC(=O)CC[C@@]4(C)C3CC[C@]12C (stereo partly drawn)	n	n	45µM	u	n	x
O=C1NC(=O)N(c2ccc(Cl)cc2)C(=O)/C1=C\c1ccc(Sc2nc3ccccc3[nH]2)o1	70.8µM	u	n	14.1µM	n	3.77µM
CCOC(=O)[C@]12Cc3cc(Cl)ccc3[C@H]1N(Cc1ccccc1)C(=O)c1ccccc12	x	x	n	x	x	n
O=C1Nc2cc(Cl)c(Cl)cc2N2CCNC[C@H]12	n	n	25.1µM	n	n	x
Cc1ccc(-n2ncc(C(=O)N3CCN(c4ccc(Cl)cc4)CC3)c2C2CCN(C(=O)OC(C)(C)C)CC2)c(C)c1	x	n	n	u	n	x
CC(C)CNC(=O)c1c(N)n(Cc2ccco2)c2nc3ccccc3nc12	31.6µM	n	n	u	u	n
CCn1c(-c2nn(-c3ccccc3)ccc2=O)n[nH]c1=S	56µM	n	n	n	n	n
COc1ccc(Nc2c(-c3cc(Br)ccc3O)nc3ncccn23)cc1OC	x	n	n	u	8.9µM[quencher]	x
O=C(O)/C=C/CO	n	n	n	n	n	x
O=[N+]([O-])/C=C/c1ccc2c(c1)OCO2	x	x	7.1µM	x	x	x
COc1ccc(S(=O)(=O)NCCc2sc3nc(-c4ccc(C)cc4)nn3c2C)cc1F	x	u	n	n	n	x
NC(CO)Cc1ccccc1 (stereo not drawn)	n	n	n	n	n	x
Cc1ccccc1CN1CCNCC1	n	n	n	n	n	n
C[C@@H]1CC[C@H]2[C@H](C)[C@H]3CC[C@@]4(O)[C@@H]5CC(=O)[C@H]6CC(=O)CC[C@]6(C)[C@H]5C[C@H]4[C@@H]3CN2C1	n	x	n	x	x	x
CCOC(=O)/C=C(C)/C=C/CC(C)CCCC(C)C (stereo not drawn)	n	x	n	x	x	x
Cc1cc(C)c(C(=O)CN2CCOCC2)c(C)c1	n	n	28µM	u	n	n
